Bioassay records from PubChem BioAssay.
A selection: hits, their analogues and other compounds. The true share with any hit is near 8.1%.
Epigenetic reg: regulators of epigenetic silencing causing reporter derepression in mouse cells. murine LDR cells, GFP reporter derepression, 30 h. actives 0.2% (n = 280,000). AID 1865. Potency, µM (doses to about 53.9 µM), inactives show at the highest dose GFP activation, hits mostly activators; further: % of control where 0% means no effect; nearly all actives have a fitted effect of over 60% in size
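In this reporter-derepression format, murine cells bearing a silenced integrated CMV-GFP locus incubate with test compound (30 h, 37 C), then are washed and imaged; fluorescent objects of 20–120 um count as induced cells.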
ClpP mod: qHTS Assay for Activators of ClpP; actives 1.9% (n = 340,000); purified B. subtilis ClpP, FRET peptide cleavage, 20 min; AID 651965, 2013; Potency, µM (highest dose often 57.5 µM), for the others: at the highest dose activity change, negative = active; ATP-dependent Clp protease proteolytic subunit (Bacillus subtilis (strain 168)), P80244; active means well fitted falling curve with a large enough effect; inconclusive means small, poorly fitted or top-dose-only effect; inactive means no such curve, though single readings can be large or run the other way; further: the source files actives as falling curves though it sought activators and does not explain the sign; nearly all actives have a fitted effect of over 65% in size
Target sequence (P80244 whole entry, looked up): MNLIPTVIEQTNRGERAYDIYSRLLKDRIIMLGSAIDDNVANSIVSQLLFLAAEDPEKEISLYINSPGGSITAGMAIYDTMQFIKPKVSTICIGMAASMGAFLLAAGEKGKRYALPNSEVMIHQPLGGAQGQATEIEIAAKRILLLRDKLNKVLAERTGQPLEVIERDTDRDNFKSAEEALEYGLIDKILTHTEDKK
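Buffer: 100 mM Tris/HCl pH8, 100 mM KCl, 0.05% low protease BSA, 2.5% glycerol, 0.01% Tween-20. ClpP 10 microg/mL final; 20 min RT; delta FRET normalized to ADEP and DMSO controls.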
RORgamma inh: inhibitors of mouse ROR gamma transcriptional activity. P51450. Drosophila S2 Gal4-RORgamma UAS-luciferase reporter, 20 h. Potency, µM (titrated, usually from 53.6 µM), for inactives: top-dose activity change, negative = inhibition, most hits filed as inhibitors. actives 5.4% (n = 310,000). AID 2551; further: on the % scale 0 is the no-effect control and ±100 the full control effect; nearly all actives have a fitted effect of over 60% in size
Target sequence (P51450 whole entry, looked up, the tested form may be a part): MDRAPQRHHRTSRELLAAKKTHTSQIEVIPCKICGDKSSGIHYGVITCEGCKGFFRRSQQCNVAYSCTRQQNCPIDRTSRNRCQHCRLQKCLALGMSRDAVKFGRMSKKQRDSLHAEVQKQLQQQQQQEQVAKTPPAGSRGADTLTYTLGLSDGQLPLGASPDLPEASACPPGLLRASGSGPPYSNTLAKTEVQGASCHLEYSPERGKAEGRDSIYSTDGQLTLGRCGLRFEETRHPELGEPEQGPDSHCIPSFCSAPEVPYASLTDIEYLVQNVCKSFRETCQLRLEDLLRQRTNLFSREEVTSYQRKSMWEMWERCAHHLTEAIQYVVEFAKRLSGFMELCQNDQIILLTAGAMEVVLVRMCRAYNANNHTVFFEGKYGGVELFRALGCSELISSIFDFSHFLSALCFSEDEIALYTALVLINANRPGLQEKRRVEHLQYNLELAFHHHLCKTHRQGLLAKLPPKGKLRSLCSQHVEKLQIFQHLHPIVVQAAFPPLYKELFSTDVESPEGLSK
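In this cell-based reporter format, copper sulfate (700 uM final) drives Gal4–ROR gamma fusion expression from a metallothionein promoter in Drosophila Schneider cells; compounds preincubated 1 hr, reporter read after 20 hr at ambient temperature.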
Gal4-VP16 FLuc: counter-screen for ROR gamma inhibitors: Gal4-VP16 reporter; Drosophila S2 Gal4-VP16 UAS-luciferase, luminescence, 20 h; actives 3.5% (n = 310,000); Potency, µM (top dose mostly 53.6 µM), for the others: at the top dose activity, negative = inhibition, usual class: inhibitors;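 further: Gal4-VP16 expression switched on by copper sulfate through the metallothionein promoter; on the % scale 0 is the no-effect control and ±100 the full control effect; nearly all actives have a fitted effect of over 50% in size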
Sfp inh: blocks B. subtilis Sfp PPTase activity | Q9F4F7 | AID 1490 | Biochemical Sfp PPTase activity, qHTS | actives 3.5% (n = 310,000) | Potency, µM, inactives show largest response in the series, negative = inhibition, hits mostly inhibitors;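 further: the enzyme is Sfp with the accession as filed and its product quenches rhodamine fluorescence; 0% = enzyme reaction without inhibitor and -100% = no enzyme wells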
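After 15 min at room temperature with compound, 15 nM Sfp received 5 uM rhodamine-CoA plus 12.5 uM BHQ-2-ybbR (50 mM Hepes pH 7.6, 10 mM MgCl2). Rate came from the fluorescence difference over 30 min, ex 525/em 598 nm.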
PINK1 expr mod: changes PINK1 expression; AID 624263; Potency, µM (top dose mostly 76.6 µM), without a hit: at the highest dose activation (PINK1 increase), usual class: activators; actives 0.2% (n = 410,000); PINK1 immunofluorescence, high-content cytometry, 24 h; active means well fitted activation curve with a large enough effect; inconclusive means small, poorly fitted or top-dose-only effect; cell line not stated here; further: % of control where 0% means no effect; nearly all actives have a fitted effect of over 65% in size
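Decision-based qHTS: stable cells, 24 h exposure to five compound concentrations, CCCP as control. Fixed cells stained for PINK1 plus nuclear, mitochondrial and cell markers, cytometer read.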
* marks the source's active call; other numbers are inactive results; ? = inconclusive; nt = no result shown; [ ] = dose if it differs, or a comment. Unless noted, the call rests on the fitted dose curve; in most records, active means well fitted curve in the direction sought with a large enough effect; inconclusive means small, poorly fitted or top-dose-only effect, or another doubt; inactive means no such curve, though single readings can be large; an effect the other way counts as inactive or inconclusive. Potency means the concentration at half of the fitted maximal effect.

SMILES	Epigenetic reg	ClpP mod	RORgamma inh	Gal4-VP16 FLuc	Sfp inh	PINK1 expr mod
Nc1nc2c(ncn2C2OC(CO)CC2O)c(=O)[nH]1 (centres undefined)	0%	nt	20µM*	?	16%	-2%
O=C(Cc1cccs1)NNC(=S)NCc1ccco1	2%	nt	14µM*	-5%	7%	1%
Cc1csc(NC(=O)CSc2nc3sc(C)c(C)c3c(=O)[nH]2)n1	0%	-5%	6%	-3%	20µM*	2%
O=[N+]([O-])c1ccc(Sc2ccccc2)nc1	0%	-3%	1%	1%	12%	0%
C/C(=N/NC(=O)c1ccccn1)c1ccco1	7%	0%	10µM*	?	?	0%[38.3 µM]
CCCCCc1ccc(OCCC[n+]2ccccc2)c(CCCCC)c1	0%	0%	10%	-15%	16µM*	-4%
COC(=O)C1CCCCN1Cc1ccc2c(c1)CN(C(=O)c1ccc(F)cc1)CCO2 (centres undefined)	nt	nt	nt	nt	nt	2%
CCN(CC)c1ccc(/C=C2/SC(=O)N(C(C)C)C2=O)o1	11µM*	nt	5µM*	2.8µM*	3.2µM*	10%
Cc1ccc(N2CCN(S(=O)(=O)c3ccc(F)c(C(=O)Nc4ccc(Cl)cc4Cl)c3)CC2C)cc1 (centres undefined)	0%	-4%	nt	nt	nt	-1%
Cc1ccc(C(=O)N/C(=C\c2ccc(-c3cc(Cl)ccc3Cl)o2)C(=O)NCc2cccnc2)cc1	3%	-29%	?	-1%	13%	-3%
CCOc1ccccc1NC(=O)c1ccccc1NC(=O)c1ccco1	nt	nt	23%	-9%	-5%	0%
CCCN(CC(=O)Nc1ccc(F)c(F)c1F)C(=O)c1cc([N+](=O)[O-])ccc1N1CCOCC1	nt	22µM*	nt	nt	nt	1%
Cc1ccc(NC(=O)c2ccc3c(O)c(S(=O)(=O)c4ccc(Cl)cc4)c(=O)[nH]c3c2)cc1	0%	2%	nt	nt	nt	1%
COC(=O)CC1c2ccccc2C(Cc2ccc3c(c2)OCO3)=C(C)N1C(=O)OC (centres undefined)	-1%	nt	-6%	1%	?	nt
N#Cc1c(-c2cccnc2)c2c([nH]c1=S)CCCC2	0%	1%	11µM*	-26%	28µM*	1%
CC(=O)Nc1ccc(N2C(=O)CC(Sc3nc(C)cc(C)n3)C2=O)cc1 (centres undefined)	nt	-2%	-7%	3%	6%	-2%
CCOC(=O)c1[nH]c2ccc(OC)cc2c1NC(=O)CN1CCC2(CC1)OCCO2	1%	14µM*	2%	0%	4%	-2%
O=C(NC1CCCCCC1)C(=S)N1CCOCC1	1%	2%	12%	-3%	16µM*	0%
CC(=O)Nc1nc(-c2ccc3c(c2)CCN3S(C)(=O)=O)cs1	-5%	nt	-18%	-7%	56µM*	0%
COc1cc(/C=C2\SC(=S)N(CC(=O)Nc3ccc(O)cc3)C2=O)cc(OC)c1OC	3%	2%	-20%	-8%	-3%	1%
CC(C)(C)c1ccc(-c2noc(CCC(=O)NCC3CCCO3)n2)cc1 (centres undefined)	1%	-1%	1µM*	10µM*	7%	13%[38.3 µM]
O=C(CCl)N1N=C(c2ccco2)CC1c1cccs1 (centres undefined)	-1%	-1%	10µM*	16µM*	28µM*	-3%
Clc1nc(-c2ccccc2)c2ccccc2n1	nt	nt	-16%	4%	6%	0%
N#CC(C#N)=C1C=CC=CN1/C(=C\c1ccccc1Cl)C(=O)c1ccccc1	?	5%	6.3µM*	3.2µM*	?	-4%
CCOc1cc(C(=O)N/N=C(\C)Cc2ccc(OC)cc2)cc(OCC)c1OCC	-3%	-1%	-34%	2%	-2%	5%
SMILES	Epigenetic reg	ClpP mod	RORgamma inh	Gal4-VP16 FLuc	Sfp inh	PINK1 expr mod
Cc1cc(C(F)(F)F)n2nc(-c3cccs3)cc2n1	0%	1%	-2%	-10%	5%	2%
COc1ccc(C(=O)N/C(=C/c2ccco2)C(=O)N2CCCCCC2)cc1	nt	1%	5%	-13%	89µM*	1%
CC(=O)N=C1SC2CS(=O)(=O)CC2N1c1c(Cl)cccc1Cl (centres undefined)	-6%	32µM*	16%	2%	18%	0%
COCCn1nnnc1C(C(C)C)N(Cc1cccnc1)Cc1cc2cc(OC)ccc2[nH]c1=O (centres undefined)	-1%	25µM*	-1%	0%	15%	1%
Cc1cn2nc(N)c3ccccc3c2n1	-7%	28µM*	-33%	-8%	7%	-1%
CCOc1ccc(-c2nnc(NC(=O)Cc3ccc(OC)cc3)o2)cc1	nt	nt	1.8µM*	4.5µM*	21%	3%
O=C(CSc1ccccc1)NC(=O)NCc1ccccc1	-1%	0%	13%	6%	7%	0%
COc1ccc(-c2nc3cnc(Nc4cccc(OC)c4)nc3n(CCC#N)c2=O)cc1	nt	nt	19%	4%	-4%	45µM*
COc1cc2cc(CN(CCCO)S(=O)(=O)c3ccccc3)c(=O)[nH]c2cc1OC	3%	13µM*	-17%[10 µM]	4%	8%	nt
Cn1cc(/C=C/C(=O)c2ccccc2)c2ccccc21	17%	nt	?	-5%	50µM*	5%
FC(F)(F)c1cnc(N2CCN(C(=S)NCc3ccccc3)CC2)c(Cl)c1	2%	nt	-10%	-15%	6%	?
O=C(CCCOc1ccc(Cl)cc1Cl)N/N=C/c1ccccc1	1%	-11%	-17%	?	8%	7%
O=[N+]([O-])c1ccc(/C=N/N/C(=N/c2ccccn2)c2ccccn2)cc1	-1%	2%	11µM*	-4%	45µM*	nt
CC(NC(=O)/C=C/c1ccco1)c1nc2ccccc2n1Cc1c(Cl)cccc1Cl (centres undefined)	6%	-1%	-35%	?	50µM*	7%
Cc1ccc(CN2CCc3nnc(C(NS(C)(=O)=O)C(C)C)n3CC2)cc1C (centres undefined)	nt	nt	nt	nt	nt	0%
CC(=O)c1c(N2CCOCC2)[nH]c(-c2ccccc2)nc1=S	-8%	-4%	1.1µM*	5µM*	6%	2%
COc1ccc(-c2cn(-c3ccc(C)cc3C)c(=S)[nH]2)cc1OC	nt	nt	?	?	-29%	1%
CCOC(=O)c1sc(NC(C)=O)cc1C	0%	-7%	3%	13%	13%	2%
